PubChem BioAssay (Tox21)
Values without a mark were called inactive. Inconclusive results are not listed. Activity calls are given as the source filed them. Unless noted, calls follow the shape of the dose curve; as a rule, active = well fitted activation curve with a large enough effect in the repeat runs; inconclusive = weak or mixed curves; inactive = flat fitted curve, though single readings scatter.

Each compound was assayed against Androgen receptor (Homo sapiens) (UniProt P10275) (assay: qHTS assay to identify small molecule antagonists of the androgen receptor (AR) signaling pathway (AID 743035; active = well fitted inhibition curve with a large enough effect in the signal ratio in the repeat runs, not every such curve was filed as active; the % refers to the signal ratio; also: potency is read from the fitted curve at half-maximal effect)). Details: HEK293 AR-UAS-bla, R1881-stimulated, beta-lactamase FRET, 16 h; series mostly up to 58.5 µM; activity change, negative = inhibition: at the top concentration.
Androgen receptor (Homo sapiens), sequence (P10275 whole entry, looked up): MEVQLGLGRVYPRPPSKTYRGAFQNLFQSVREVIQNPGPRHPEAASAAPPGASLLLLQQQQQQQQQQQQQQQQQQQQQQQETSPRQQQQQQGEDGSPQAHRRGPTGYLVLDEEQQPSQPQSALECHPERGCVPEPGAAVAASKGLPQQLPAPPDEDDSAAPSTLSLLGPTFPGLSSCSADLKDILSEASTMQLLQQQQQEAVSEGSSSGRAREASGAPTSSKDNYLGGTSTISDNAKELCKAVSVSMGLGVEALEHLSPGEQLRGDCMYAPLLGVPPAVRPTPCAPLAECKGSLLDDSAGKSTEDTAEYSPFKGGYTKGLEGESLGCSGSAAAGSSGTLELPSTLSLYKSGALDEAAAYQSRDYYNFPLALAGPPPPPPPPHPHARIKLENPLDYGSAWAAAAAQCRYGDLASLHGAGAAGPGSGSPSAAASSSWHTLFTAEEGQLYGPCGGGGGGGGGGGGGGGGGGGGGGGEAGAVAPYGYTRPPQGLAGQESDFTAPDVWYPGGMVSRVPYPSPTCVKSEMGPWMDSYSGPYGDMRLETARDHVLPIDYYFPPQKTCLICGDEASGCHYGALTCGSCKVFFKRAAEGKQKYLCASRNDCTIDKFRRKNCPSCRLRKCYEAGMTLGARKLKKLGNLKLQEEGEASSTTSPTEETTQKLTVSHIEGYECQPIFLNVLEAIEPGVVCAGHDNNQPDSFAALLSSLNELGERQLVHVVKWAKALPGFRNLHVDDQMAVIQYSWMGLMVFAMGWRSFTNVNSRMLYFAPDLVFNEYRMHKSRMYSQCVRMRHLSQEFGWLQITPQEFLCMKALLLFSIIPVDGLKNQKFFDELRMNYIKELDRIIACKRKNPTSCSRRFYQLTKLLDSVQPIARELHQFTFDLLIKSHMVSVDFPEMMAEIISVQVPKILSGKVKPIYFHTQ
Procedure, shortened: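 AR-bla HEK293 reporter cells; 4 h settle at 37C/5% CO2; compound + R1881 agonist, 16 h at 37C; LiveBLAzer B/G FRET substrate 2 h RT; fluorescence intensity read. qHTS format.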
% is scaled to controls: 0 for no effect and ±100 for the full control effect.

Compound	Potency	activity change, negative = inhibition [%]
Cc1nn(C)c(Oc2ccccc2)c1/C=N/OCc1ccc(C(=O)OC(C)(C)C)cc1	0.123 µM (active)	–
COc1ccc(S(=O)(=O)N2C(=O)[C@@](c3ccccc3OC)(N3C[C@H](O)C[C@H]3C(=O)N(C)C)c3cc(Cl)ccc32)c(OC)c1	17.4 µM (active)	–
O=[N+]([O-])c1ccc(NCCO)c(OCCO)c1	–	-10.7
CC(C)CC(=O)C1C(=O)c2ccccc2C1=O	49 µM (active)	–

The compounds below were run against Androgen receptor (Homo sapiens) (UniProt P10275) (assay: qHTS assay to identify small molecule agonists of the androgen receptor (AR) signaling pathway (AID 743036; active = well fitted activation curve with a large enough effect in the signal ratio in the repeat runs, with a control signal flat, not every such curve was filed as active; the % refers to the signal ratio)). Details: HEK293 AR-UAS-bla GripTite, beta-lactamase FRET ratio, 16 h; series mostly up to 62.4 µM; activation: at the top concentration.
Procedure, shortened: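 Agonist activity was scored by beta-lactamase reporter fluorescence in stably transfected HEK293 cells exposed to compounds for 16 h at 37C and 5% CO2. Substrate loading took 2 h at room temperature.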

Compound	activation [%]
Cc1nn(C)c(Oc2ccccc2)c1/C=N/OCc1ccc(C(=O)OC(C)(C)C)cc1	3.59
O=[N+]([O-])c1ccc(NCCO)c(OCCO)c1	-7.68
CC(C)CC(=O)C1C(=O)c2ccccc2C1=O	12.6

The compounds below were run against Androgen receptor (Homo sapiens) (UniProt P10275) (assay: qHTS assay to identify small molecule agonists of the androgen receptor (AR) signaling pathway using the MDA cell line (AID 743040; also: nearly all actives have a fitted effect of over 20% in size)). Details: MDA-kb2 AR-luc cells, MMTV luciferase, 16 h; series mostly up to 70.3 µM; activity change: at the top concentration.
Procedure, shortened: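 Cell-based luciferase reporter: MDA-kb2, MMTV promoter (AR + GR response elements). 16 h compound exposure at 37C; ONE-Glo, 30 min RT, luminescence.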

Compound	activity change [%]
Cc1nn(C)c(Oc2ccccc2)c1/C=N/OCc1ccc(C(=O)OC(C)(C)C)cc1	-11.1
COc1ccc(S(=O)(=O)N2C(=O)[C@@](c3ccccc3OC)(N3C[C@H](O)C[C@H]3C(=O)N(C)C)c3cc(Cl)ccc32)c(OC)c1	-10.3
O=C(O)C1(C(=O)Nc2ccc(Cl)cc2Cl)CC1	27.1
O=[N+]([O-])c1ccc(NCCO)c(OCCO)c1	0.988
CC(C)CC(=O)C1C(=O)c2ccccc2C1=O	-2.41
